In PubChem BioAssay (NCATS):
Where “and” joins values, the source holds several entries; their conditions need not be identical. Equal values may be shown once. Results filed as inconclusive are left out. Calls of active or inactive are those of the source. Unless noted, the call rests on the fitted dose curve; in most records, active means well fitted curve in the direction sought with a large enough effect; inconclusive means small, poorly fitted or top-dose-only effect, or another doubt; inactive means no such curve, though single readings can be large; an effect the other way counts as inactive or inconclusive.

Assays:
[1] = MultiTox-Fluor Cytotoxicity Assay - LYMP1-001 - Live Cells (AID 947);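 further: 0% = DMSO only and full inhibition = tetraoctylammonium bromide control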
[2] = Cell Viability - LYMP1-002 - Assay at 16 hr (AID 948);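 further: 0% = DMSO alone and full effect = 92 µM tetraoctylammonium bromide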
In short: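 ATP luminescence (CellTiter-Glo) was measured after 16 hr compound exposure at 37 C of 2500 lymphoblastoid LYMP1-002 cells per well. Concentration-response curves were fitted with the Hill equation to give AC50.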

[3] = Cell Viability - LYMP2-003 (AID 965);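 further: cells exposed to compounds for 24 h before reading; nearly all actives have a fitted effect of over 50% in size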; further: potency means the concentration at half of the fitted maximal effect
In short: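 CellTiter-Glo luminescence quantified ATP loss after 24 h compound treatment of LYMP2-003 lymphoblastoid cells at 37 C. Titration series were fitted with the standard Hill equation to give AC50.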

[4] = Cell Viability - LYMP2-005 (AID 967);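 further: series mostly up to about 92 µM; plate controls were DMSO only for no effect and 92 µM tetraoctylammonium bromide control for full effect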
In short: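 LYMP2-005 human lymphoblastoid cells (2500/well) were treated with compounds for 24 h at 37 C. Intracellular ATP was then measured by CellTiter-Glo luminescence after 30 min at room temperature. AC50 values came from Hill-equation fits of qHTS concentration-response data.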

[5] = Cell Viability - LYMP2-008 (AID 980); further: nearly all actives have a fitted effect of over 60% in size; further: potency means the concentration at half of the fitted maximal effect
In short: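 Acute cytotoxicity is scored as concentration-dependent loss of cellular ATP in a human lymphoblastoid line after 24 hr treatment at 37 C. ATP is quantified by luciferase luminescence.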

[6] = biological target: Bile acid receptor (Homo sapiens) (UniProt Q96RI1); experiment: qHTS assay for small molecule antagonists of farnesoid X receptor signaling (AID 588526; calls by dose curve; further: on the % scale 0 is the no-effect control and ±100 the full control effect)
Bile acid receptor (Homo sapiens), sequence (Q96RI1 whole entry, looked up): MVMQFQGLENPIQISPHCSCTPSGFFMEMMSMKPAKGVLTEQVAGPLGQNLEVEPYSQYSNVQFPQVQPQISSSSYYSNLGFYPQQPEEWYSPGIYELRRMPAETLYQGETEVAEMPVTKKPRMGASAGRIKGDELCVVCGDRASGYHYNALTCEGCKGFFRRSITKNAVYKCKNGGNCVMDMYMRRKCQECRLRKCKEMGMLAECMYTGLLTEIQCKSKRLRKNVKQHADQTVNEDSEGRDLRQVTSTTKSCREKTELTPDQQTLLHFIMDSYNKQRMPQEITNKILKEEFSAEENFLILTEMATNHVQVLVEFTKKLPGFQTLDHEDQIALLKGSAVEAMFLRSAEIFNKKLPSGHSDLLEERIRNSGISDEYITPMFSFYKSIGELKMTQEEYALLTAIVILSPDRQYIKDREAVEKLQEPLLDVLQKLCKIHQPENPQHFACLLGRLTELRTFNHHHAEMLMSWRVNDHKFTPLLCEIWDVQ
In short: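 Antagonist mode: titrated compounds tested against chenodeoxycholic acid stimulation (normalized to 50 uM CDCA and DMSO) in GeneBLAzer HEK293T cells for 16 h. Beta-lactamase read by CCF4 fluorescence; IC50 from Hill fits.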

[7] = biological target: Glucocorticoid receptor (Homo sapiens) (UniProt P04150); experiment: qHTS assay for small molecule agonists of glucocorticoid receptor signaling (AID 588532; active means well fitted curve in the direction sought with a large enough effect in the signal ratio, with a control signal flat; the % refers to the signal ratio;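 further: 100% = dexamethasone at 0.1 µM and 0% = DMSO only wells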); settings: HeLa MMTV-bla, beta-lactamase ratio, agonist, 18 h; stronger effect = higher value; percent of dexamethasone control, DMSO zero
Glucocorticoid receptor (Homo sapiens), sequence (P04150 whole entry, looked up): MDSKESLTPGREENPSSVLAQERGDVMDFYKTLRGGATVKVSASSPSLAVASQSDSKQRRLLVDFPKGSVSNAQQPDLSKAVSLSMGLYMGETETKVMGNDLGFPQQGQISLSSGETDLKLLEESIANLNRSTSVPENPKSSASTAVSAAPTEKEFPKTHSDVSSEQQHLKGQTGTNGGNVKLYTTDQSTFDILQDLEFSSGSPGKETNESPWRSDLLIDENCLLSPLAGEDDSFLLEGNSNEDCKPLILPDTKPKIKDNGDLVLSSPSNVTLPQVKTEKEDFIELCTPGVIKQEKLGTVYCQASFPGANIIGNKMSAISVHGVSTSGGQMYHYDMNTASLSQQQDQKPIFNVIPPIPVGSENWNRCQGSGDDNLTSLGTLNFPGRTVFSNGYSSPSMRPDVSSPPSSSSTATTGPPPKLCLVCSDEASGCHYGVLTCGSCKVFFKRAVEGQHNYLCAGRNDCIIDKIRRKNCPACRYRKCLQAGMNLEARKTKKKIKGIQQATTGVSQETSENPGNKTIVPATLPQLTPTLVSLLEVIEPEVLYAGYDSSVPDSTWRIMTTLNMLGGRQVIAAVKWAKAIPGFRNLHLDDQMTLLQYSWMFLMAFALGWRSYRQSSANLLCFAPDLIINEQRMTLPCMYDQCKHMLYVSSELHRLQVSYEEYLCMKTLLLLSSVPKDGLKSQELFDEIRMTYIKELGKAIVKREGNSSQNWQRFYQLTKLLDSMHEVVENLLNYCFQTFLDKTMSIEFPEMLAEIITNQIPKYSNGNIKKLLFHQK
In short: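 MMTV-bla HeLa beta-lactamase reporter cells in 1% charcoal/dextran FBS medium, compounds up to 92 uM for 18 h at 37 C, CCF4 readout; normalized to 0.1 uM dexamethasone (100%), EC50 and efficacy from Hill fits.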

[8] = biological target: Glucocorticoid receptor (Homo sapiens) (UniProt P04150); experiment: qHTS assay for small molecule antagonists of glucocorticoid receptor signaling (AID 588533; active means well fitted inhibition curve with a large enough effect in the signal ratio, with a control signal flat, not every such curve was filed as active; the % refers to the signal ratio;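 further: cells stimulated with 2 nM dexamethasone as agonist; on the % scale 0 is the no-effect control and ±100 the full control effect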)
In short: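 Antagonist-mode qHTS: compound titrations added to GRE-bla HeLa cells, then dexamethasone 2 nM final; 18 h, 37 C. CCF4 FRET fluorescence normalized to dexamethasone and DMSO; IC50 from Hill fit.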

[9] = qHTS assay for small molecule antagonists of peroxisome proliferator-activated receptor delta signaling (AID 588535; active means well fitted inhibition curve with a large enough effect in the signal ratio, with a control signal flat, not every such curve was filed as active; the % refers to the signal ratio;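 on max response: cells co-treated with a PPAR-delta agonist as stimulator during compound exposure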); settings: HEK293T PPARd-UAS-bla, beta-lactamase FRET ratio, 18 h; 460 nm channel
In short: (§1)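 Cells were seeded at 4000 per well in assay medium containing 2% charcoal/dextran FBS and held 5 hrs at 37 C. Compounds were then added for 18 hrs. CCF4 substrate was applied for 2 hrs at room temperature before fluorescence reading.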

[10] = biological target: Thyroid hormone receptor beta (Homo sapiens) (UniProt P10828); experiment: qHTS assay for small molecule antagonists of thyroid hormone receptor beta signaling (AID 588547; active means well fitted inhibition curve with a large enough effect in the signal ratio, with a control signal flat, not every such curve was filed as active; the % refers to the signal ratio;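 further: cells stimulated with 0.4 nM T3 agonist during compound exposure; series mostly up to about 77 µM; on the % scale 0 is the no-effect control and ±100 the full control effect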); settings: TR-UAS-bla HEK293, beta-lactamase ratio, antagonist mode, 18 h
Thyroid hormone receptor beta (Homo sapiens), sequence (P10828 whole entry, looked up): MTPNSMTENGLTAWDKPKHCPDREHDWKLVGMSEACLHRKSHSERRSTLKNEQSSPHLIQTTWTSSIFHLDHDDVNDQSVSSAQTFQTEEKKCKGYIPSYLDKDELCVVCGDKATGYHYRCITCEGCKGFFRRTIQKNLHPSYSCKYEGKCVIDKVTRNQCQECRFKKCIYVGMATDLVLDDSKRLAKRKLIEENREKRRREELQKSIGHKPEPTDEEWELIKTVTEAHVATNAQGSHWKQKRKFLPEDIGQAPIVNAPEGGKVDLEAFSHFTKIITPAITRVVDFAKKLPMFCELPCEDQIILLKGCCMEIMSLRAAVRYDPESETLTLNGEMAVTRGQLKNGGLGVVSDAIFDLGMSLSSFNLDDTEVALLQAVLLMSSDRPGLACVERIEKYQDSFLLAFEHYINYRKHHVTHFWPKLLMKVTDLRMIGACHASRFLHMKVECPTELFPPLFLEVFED
In short: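 TR-UAS-bla GripTite HEK293 cells in 2% charcoal/dextran FBS medium; compounds 0.59 nM to 92 uM with T3 at 0.4nM final, 18 h at 37 C. Beta-lactamase read by CCF4 fluorescence (460/530 nm); Hill fits gave IC50 and efficacy.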

[11] = qHTS assay for small molecule agonists of the antioxidant response element (ARE) signaling pathway (AID 651741; active means well fitted activation curve with a large enough effect in the signal ratio; the % refers to the signal ratio; further: potency means the concentration at half of the fitted maximal effect; on activation: % of control where 0% means no effect)
In short: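 HepG2 ARE-bla cells plated at 2,000 cells/well and incubated 5 h at 37 C/5% CO2 received 23 nL compound in DMSO. After 16 h at 37 C, LiveBLAzer B/G FRET substrate was applied for 2 h at room temperature and fluorescence read.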

[12] = qHTS assay for small molecule activators of the p53 signaling pathway (AID 651743; active means well fitted activation curve with a large enough effect in the signal ratio, not every such curve was filed as active; the % refers to the signal ratio; further: series mostly up to about 92 µM; % of control where 0% means no effect); settings: HCT-116 p53RE-bla, beta-lactamase FRET ratio, 16 h; activation: stronger effect = higher value
In short: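 HCT-116 p53RE-bla, 4,000 cells/well; 5 h settle; cpd/DMSO 16 h, 37 C; LiveBLAzer B/G 2 h RT; fluorescence intensity.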

[13] = qHTS assay for small molecule activators of the nuclear factor-kappa B (NF-kB) signaling pathway (AID 651749; active means well fitted activation curve with a large enough effect in the signal ratio; the % refers to the signal ratio; further: series mostly up to about 77 µM; % of control where 0% means no effect); settings: NF-kB-bla ME-180 cells, beta-lactamase FRET ratio, 16 h; stronger effect = higher value
In short: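 Incubation lasted 16 hr at 37C in 5% CO2 after 23 nL compound addition to ME-180 NF-kB-bla cells. Activation appears as beta-lactamase-mediated FRET loss.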

[14] = qHTS assay for small molecule disruptors of the mitochondrial membrane potential - 5 hr assay (AID 651755; calls by dose curve; further: nearly all actives have a fitted effect of over 40% in size; further: potency means the concentration at half of the fitted maximal effect)
In short: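 HepG2 cells (2,000/well), attached overnight, exposed to compound 5 hr at 37C, then Mito-MPS dye 30 min. Fluorescence read for monomers (490/535 nm) and aggregates (540/590 nm).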

[15] = Cell Viability - LYMP1-002 - Assay at 24 hr (AID 993); further: on the % scale 0 is the no-effect control and ±100 the full control effect
In short: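 qHTS, LYMP1-002 lymphoblastoid, 24 h cpd, 37 C, CellTiter-Glo ATP luminescence; AC50 via Hill eq.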

[16] = biological target: Estrogen receptor (Homo sapiens) (UniProt P03372); experiment: qHTS assay for small molecule antagonists of estrogen receptor alpha signaling (AID 588513; active means well fitted curve in the direction sought with a large enough effect in the signal ratio, with a control signal flat, not every such curve was filed as active; the % refers to the signal ratio; further: on the % scale 0 is the no-effect control and ±100 the full control effect)
Estrogen receptor (Homo sapiens), sequence (P03372 whole entry, looked up): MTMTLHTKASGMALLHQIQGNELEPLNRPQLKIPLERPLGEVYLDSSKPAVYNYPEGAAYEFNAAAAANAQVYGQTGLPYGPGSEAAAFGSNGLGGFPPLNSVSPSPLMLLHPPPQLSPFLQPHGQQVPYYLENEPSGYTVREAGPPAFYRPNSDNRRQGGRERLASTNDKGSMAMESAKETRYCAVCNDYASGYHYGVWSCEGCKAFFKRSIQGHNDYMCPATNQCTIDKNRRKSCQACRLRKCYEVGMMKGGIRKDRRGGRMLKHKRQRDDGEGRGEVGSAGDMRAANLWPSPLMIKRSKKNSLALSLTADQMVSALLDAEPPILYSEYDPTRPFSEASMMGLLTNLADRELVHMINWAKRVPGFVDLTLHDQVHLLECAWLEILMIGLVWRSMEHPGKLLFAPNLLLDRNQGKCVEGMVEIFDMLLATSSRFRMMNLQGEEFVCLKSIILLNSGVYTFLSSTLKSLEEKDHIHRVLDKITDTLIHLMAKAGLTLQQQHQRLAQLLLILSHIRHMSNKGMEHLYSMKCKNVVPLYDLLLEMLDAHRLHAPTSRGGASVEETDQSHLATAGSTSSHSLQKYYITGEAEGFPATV
In short: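 Antagonist mode: inhibition of 0.5 nM 17-beta-estradiol-driven beta-lactamase reporter in HEK 293 ER-alpha-UAS-bla cells, 18 h at 37C, CCF4 readout after 2 h at RT. Normalised to estradiol and DMSO; titration fitted to Hill.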

[17] = biological target: Peroxisome proliferator-activated receptor delta (Homo sapiens) (UniProt Q03181); experiment: qHTS assay for small molecule agonists of peroxisome proliferator-activated receptor delta signaling (AID 588534; calls by dose curve;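 further: 0% = DMSO basal wells and 100% = positive control agonist at 10 µM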)
Peroxisome proliferator-activated receptor delta (Homo sapiens), sequence (Q03181 whole entry, looked up): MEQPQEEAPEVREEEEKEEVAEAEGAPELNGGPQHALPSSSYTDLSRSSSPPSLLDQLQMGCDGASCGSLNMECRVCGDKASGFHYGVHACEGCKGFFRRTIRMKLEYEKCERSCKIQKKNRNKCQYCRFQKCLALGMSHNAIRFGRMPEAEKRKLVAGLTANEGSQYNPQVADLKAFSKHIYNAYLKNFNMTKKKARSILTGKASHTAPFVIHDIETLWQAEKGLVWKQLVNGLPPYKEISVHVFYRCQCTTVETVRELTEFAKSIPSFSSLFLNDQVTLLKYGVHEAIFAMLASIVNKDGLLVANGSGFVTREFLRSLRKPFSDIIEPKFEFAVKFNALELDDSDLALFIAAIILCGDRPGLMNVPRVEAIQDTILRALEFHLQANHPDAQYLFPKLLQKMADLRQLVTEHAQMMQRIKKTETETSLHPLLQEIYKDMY
In short: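 Reporter cells were plated and held 5 hrs at 37 C before compounds were added. After 18 hrs at 37 C, CCF4 dye was loaded for 2 hrs at RT and fluorescence measured.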

[18] = qHTS assay for small molecule disruptors of the mitochondrial membrane potential - 1 hr assay (AID 651754; calls by dose curve; further: on the % scale 0 is the no-effect control and ±100 the full control effect; nearly all actives have a fitted effect of over 35% in size)
In short: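 Steps: seed HepG2 cells and let attach overnight; pin-transfer compound or vehicle; incubate 1 hr at 37C; add Mito-MPS dye for 30 min; read two-channel fluorescence for monomer and aggregate forms.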

[19] = biological target: Peroxisome proliferator-activated receptor gamma (Homo sapiens) (UniProt P37231); experiment: qHTS assay for small molecule antagonists of peroxisome proliferator-activated receptor gamma signaling (AID 588537; active means well fitted inhibition curve with a large enough effect in the signal ratio, with a control signal flat, not every such curve was filed as active; the % refers to the signal ratio;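 further: reporter cells co-stimulated with 50 nM rosiglitazone agonist during compound treatment; % of control where 0% means no effect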)
Peroxisome proliferator-activated receptor gamma (Homo sapiens), sequence (P37231 whole entry, looked up): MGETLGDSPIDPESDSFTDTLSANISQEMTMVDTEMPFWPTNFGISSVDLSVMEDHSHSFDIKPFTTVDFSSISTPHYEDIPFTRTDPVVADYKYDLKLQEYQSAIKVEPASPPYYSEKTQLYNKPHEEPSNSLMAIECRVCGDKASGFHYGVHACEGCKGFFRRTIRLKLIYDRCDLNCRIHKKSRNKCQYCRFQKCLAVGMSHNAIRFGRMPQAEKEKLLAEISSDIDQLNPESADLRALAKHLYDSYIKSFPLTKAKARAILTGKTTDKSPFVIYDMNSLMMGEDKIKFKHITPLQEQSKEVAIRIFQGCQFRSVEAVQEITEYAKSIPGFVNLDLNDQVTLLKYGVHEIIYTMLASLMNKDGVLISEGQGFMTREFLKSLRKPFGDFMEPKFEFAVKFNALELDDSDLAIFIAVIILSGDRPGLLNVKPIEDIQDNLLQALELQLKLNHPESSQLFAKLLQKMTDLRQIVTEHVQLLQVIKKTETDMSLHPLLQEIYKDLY
In short: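 Step one: plate 3000 HEK293 UAS-bla cells per well in medium with 1% stripped serum and hold 6-6.5 h at 37 C. Step two: add compound and 50 nM agonist for 16 h. Step three: CCF4 loading, fluorescence read.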

[20] = biological target: Peroxisome proliferator-activated receptor delta (Homo sapiens) (UniProt Q03181); experiment: qHTS assay for small molecule antagonists of peroxisome proliferator-activated receptor delta signaling (AID 588535);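 on max response: cells co-treated with a PPAR-delta agonist as stimulator during compound exposure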
In short: as §1

c1ccc(NNc2ccccc2)cc1
inactive: outcome [1] | outcome [2] | Potency [3] | Potency [4] | Potency [5] | outcome [6] | activation [7] 1.14% and -8.47% | outcome [8] | activity change % (negative = inhibition) [10] 8.59% | Potency [11] | activation [12] -0.259% and 0.698% | activation [13] 0.182% and 3.71% | Potency [14]
13.2% and 5.7%: max response [9]

O=C(O)c1cccc(Cl)c1
30.4%: max response [9]
inactive: outcome [1] | outcome [2] | Potency [3] | Potency [4] | Potency [5] | Potency [15] | Potency [16] | outcome [6] | outcome [17] | activity change % (negative = inhibition) [10] 7.72% | Potency [11] | activation [13] -1.59% | Potency [18] | Potency [14]

Nc1ncc([N+](=O)[O-])s1
30.2%: max response [9]
inactive: outcome [2] | Potency [3] | Potency [4] | Potency [5] | Potency [16] | outcome [6] | outcome [8] | outcome [17] | activity change % (negative = inhibition) [10] -7.23% | activation [12] -4.14% | activation [13] 0.765% | Potency [14]

ClCCOCOCCCl
inactive: outcome [1] | outcome [2] | Potency [3] | Potency [5] | Potency [15] | outcome [6] | activation [7] -0.285% | outcome [8] | Potency [19] | activity change % (negative = inhibition) [10] 10.8% | activation [12] -4.18% | activation [13] -0.753% | Potency [18] | Potency [14]

OC[P+](CO)(CO)CO
-16.4%: max response [9]
active: Potency [3] 25.1 µM | Potency [5] 39.8 µM | Potency [11] 37.6 µM and 30.6 µM
inactive: outcome [1] | outcome [2] | Potency [16] | activation [7] -0.662% and -6.97% | outcome [8] | outcome [17] | outcome [20] | Potency [19] | activity change % (negative = inhibition) [10] -18.1% and -15.5% | activation [12] 4.85% and 1.14% | Potency [14]

COC(=O)Nc1cccc(OC(=O)Nc2cccc(C)c2)c1
inactive: outcome [1] | Potency [4] | Potency [5] | Potency [15] | activation [7] -3.09% | outcome [8] | activity change % (negative = inhibition) [10] -5.68% | activation [12] -2.65% | activation [13] -1.26%
active: Potency [14] 42.2 µM

CCOC(=O)C1OC1(C)c1ccccc1 (configuration not stated)
inactive: outcome [1] | Potency [3] | Potency [4] | Potency [5] | Potency [15] | activation [7] -3.51% | outcome [8] | Potency [19] | activity change % (negative = inhibition) [10] 6.83% | activation [12] -3.07% | Potency [18]

Cc1cc(-c2ccc(N)c(C)c2)ccc1N
inactive: outcome [1] | outcome [2] | Potency [3] | Potency [4] | Potency [5] | Potency [15] | Potency [16] | Potency [19] | activity change % (negative = inhibition) [10] 4.51% and -14.4% | Potency [14]
active: Potency [11] 12.2 µM and 6.86 µM

CCC/C=N/O
inactive: outcome [2] | Potency [3] | Potency [5] | Potency [15] | Potency [16] | outcome [6] | activation [7] 5.99% | outcome [8] | Potency [19] | activation [12] 2.09% | Potency [18] | Potency [14]

c1ccoc1
inactive: outcome [2] | Potency [3] | Potency [4] | Potency [15] | Potency [16] | outcome [6] | activation [7] -5.47% | outcome [8] | outcome [17] | Potency [19] | activity change % (negative = inhibition) [10] 20.3% | activation [12] 1.16% | activation [13] 0.149% | Potency [18] | Potency [14]

O=C(O)c1cc(Cl)ccc1Cl
35.4%: max response [9]
inactive: outcome [2] | Potency [3] | Potency [4] | Potency [5] | Potency [15] | outcome [6] | activation [7] -4.37% | outcome [8] | outcome [17] | outcome [20] | Potency [11] | Potency [18]

CC(=O)[O-].CC(=O)[O-].CC(=O)[O-].[Cr+3]
inactive: outcome [2] | Potency [4] | Potency [5] | Potency [15] | activity change % (negative = inhibition) [10] 2.34% | Potency [11] | Potency [18] | Potency [14]

Nc1ccc(-c2ccc(N)cc2)cc1
inactive: outcome [1] | outcome [2] | Potency [3] | Potency [4] | Potency [5] | Potency [16] | activation [7] -6.73% | outcome [8] | Potency [19] | activity change % (negative = inhibition) [10] 12.4% | Potency [11] | activation [12] -1.06% | Potency [14]

CCC#N
inactive: outcome [1] | outcome [2] | Potency [4] | Potency [5] | Potency [15] | outcome [6] | activation [7] -7.32% | outcome [8] | outcome [17] | outcome [20] | activity change % (negative = inhibition) [10] -12.3% | Potency [11] | activation [13] -1.07%
-1.4%: max response [9]

O=S(=O)(O)F
7.1%: max response [9]
inactive: outcome [1] | outcome [2] | Potency [4] | Potency [16] | outcome [6] | outcome [20] | Potency [11] | Potency [18] | Potency [14]

Nc1ccc(-c2ccccc2)cc1
inactive: outcome [2] | Potency [4] | Potency [5] | Potency [15] | Potency [16] | outcome [17] | activity change % (negative = inhibition) [10] -2.45% | activation [12] -1.6% | activation [13] -0.257%

CC(C)[C@]12CC(=O)[C@H](C)[C@H]1C2
17.2% and -10.4%: max response [9]
inactive: outcome [1] | outcome [2] | Potency [3] | Potency [4] | Potency [15] | outcome [6] | outcome [20] | Potency [19] | activity change % (negative = inhibition) [10] -3.76% and 6.48% | Potency [11] | activation [13] -0.354% and -5.97% | Potency [18] | Potency [14]

CCOP(=O)(OCC)OCC
8.93% and -1.46%: max response [9]
inactive: outcome [1] | outcome [2] | Potency [3] | Potency [4] | Potency [5] | Potency [15] | activation [7] 4.27% and 16.4% | outcome [8] | outcome [17] | Potency [19] | activity change % (negative = inhibition) [10] -0.564% and 12.2% | Potency [11] | activation [12] 2.61% and -1.3% | Potency [18]

CCN(CC)N=O
inactive: outcome [1] | outcome [2] | Potency [4] | Potency [5] | Potency [15] | Potency [19] | Potency [11] | activation [12] -1.39% | activation [13] 0.914% | Potency [18] | Potency [14]
